Structures are written as SMILES. Results with a measured potency or affinity are listed apart.

Among the data in ChEMBL document CHEMBL4513137, “CO-ADD screening of University of Manchester (UK) compounds” are Inhibition values, retold here.

This experiment relates to Escherichia coli. The settings on record: Concentration 32 ug.mL-1; ASSAY_TEST Inhibition of Bacterial Growth; detection method Absorption (OD600); MEDIA CAMHB; plate type 384well; NBS; CORNING #3640; time 18 hr.
As a reminder, the Inhibition is the relative decrease from the control value, in per cent. `COc1cccc(Nc2ccccc2)c1-c1ccc([N+](=O)[O-])cc1`: the Inhibition was determined as 7.82%. `O=[N+]([O-])c1ccc(-c2ccccc2Nc2ccccc2)cc1F`: the Inhibition worked out at 3.69%. In the case of `O=[N+]([O-])c1ccc(-c2ccccc2Nc2ccccc2)cc1`, the Inhibition was found to be 3.34%. For the molecule `O=[N+]([O-])c1ccc(-c2ccccc2Nc2ccccc2)c(Cl)c1`, the Inhibition was -8.34%.

In the case of `COc1cc([N+](=O)[O-])ccc1-c1c(Nc2ccccc2)cccc1OC`, the Inhibition is listed as 7.58%. For `Clc1cc(Br)cc(Cl)c1-c1ccccc1Nc1ccccc1`, the Inhibition was -3.79%. Turning to `Cc1cc(C)c(Nc2ccccc2-c2ccc([N+](=O)[O-])cc2)c(C)c1`, the Inhibition stood at 1.23%.

For the molecule `O=[N+]([O-])c1cc(Cl)c(-c2ccccc2Nc2ccccc2)c(Cl)c1`, the Inhibition is -7.56%.

For the molecule `CC(=O)c1ccc(-c2ccccc2Nc2ccccc2)cc1`, the Inhibition is on record as 6.5%.

For `O=[N+]([O-])c1ccc(-c2cccc3c2[nH]c2ccccc23)cc1`, the Inhibition is reported as 3.84%.

For the molecule `O=[N+]([O-])c1ccc(-c2ccccc2N(Cc2ccccc2)c2ccccc2)cc1`, the Inhibition came out at 4.24%. The value for `Cc1cccc(C)c1Nc1ccccc1-c1ccccc1[N+](=O)[O-]` was 4.01%. As to `CN(c1ccccc1)c1ccccc1-c1ccc([N+](=O)[O-])cc1`, the Inhibition is on record as -0.45%. `c1ccc(Nc2ccccc2-c2ncccn2)cc1`: the Inhibition is 1.3%. As for `Cc1cc([N+](=O)[O-])ccc1-c1ccccc1N(C)c1ccccc1`, the Inhibition came to 0.54%. Consider `COc1cccc(Nc2ccccc2)c1-c1c(Cl)cc(Br)cc1Cl`, for which the Inhibition was 4.62%. Turning to `CC[C@@H](Nc1ccccc1-c1c(Cl)cc(Br)cc1Cl)c1ccccc1`, the Inhibition was 4.43%. The value for `O=[N+]([O-])c1ccc(-c2ccccc2Nc2ccccc2)cc1C(F)(F)F` was 4.01%. The result for `O=[N+]([O-])c1ccc(-c2c(Nc3ccccc3)cccc2-c2ccccc2)cc1` reads -0.69%; that for `O=[N+]([O-])c1ccc2c3ccccc3n(-c3ccccc3)c2c1`, -9.21%; that for `COc1ccc(Nc2ccccc2-c2ccc([N+](=O)[O-])cc2)cc1`, -1.45%. The result for `COc1cccc(N(C)c2cccc(OC)c2-c2ccc([N+](=O)[O-])cc2C)c1` reads 1.91%. For `N#Cc1ccc(-c2ccccc2Nc2ccccc2)cc1`, the Inhibition is listed as -6.88%. As to `COc1cc([N+](=O)[O-])ccc1-c1ccccc1Nc1ccccc1`, the Inhibition is -2.88%. Turning to `O=[N+]([O-])c1ccc(-c2c(Nc3ccccc3)ccc3ccccc23)cc1`, the Inhibition is -0.39%.

In the case of `O=[N+]([O-])c1ccc(-c2ccccc2Nc2ccccc2Br)cc1`, the Inhibition is reported as -1.08%.

For the molecule `Cc1ccccc1Nc1ccccc1-c1ccc([N+](=O)[O-])cc1`, the Inhibition is given as -4.33%.
